# Laboratory results taken from PubChem BioAssay (NCATS).
# Records with an inconclusive call do not appear. Where a call stands in place of a potency, no number is given. Calls of active or inactive are those of the source. The call rests on the fitted dose curve; in most records, active means well fitted cell-killing curve with a large enough effect; inconclusive means small, poorly fitted or top-dose-only effect, or effect the other way; inactive means flat fitted curve, though single readings scatter.
# Test: qHTS for Inhibitors of Ubiquitin-specific Protease USP2a Using CHOP2 as the Reporter: Cytotox Assay (AID 652170); further: nearly all actives have a fitted effect of over 70% in size
# Conditions: HCT116 viability, CellTiter-Glo luminescence, 72 h; series mostly up to 46.1 µM
# Description: Homeostasis of cellular proteins is maintained through a combination of synthesis and degradation. The pathway that accounts for the majority of protein degradation is the ubiquitin-proteasomal pathway. Ubiquitin (Ub) is highly conserved in all cells and the generation of a multi-Ub chain typically targets proteins for degradation by the proteasome. However, ubiquitination is highly reversible and dynamic. Deubiquitination, the reverse process, is catalyzed through the action of enzymes referred to as isopeptidases or deubiquitinating enzymes (DUBs). This group of enzymes is collectively responsible for maintaining adequate pools of free ubiquitin and regulating the ubiquitination status of cellular proteins. The class of DUBs referred to as the ubiquitin-specific proteases (USP) family functions endoproteolytically to cleave Ub chains from a wide range of protein substrates. USP2a deubiquitinates fatty acid synthase (FASN) which has recently been identified as an emerging oncology target. To identify inhibitors of USP2a a cell-free qHTS assay was employed. Confirmed qHTS active compounds were tested for cytoxicity in HCT116 cells (human colon cancer cells) using the Cell Titer Glo luciferase-coupled ATP detection system from Promega. This assays monitors cell proliferation by quantitating the amount of ATP present by luciferase, which in the presence of ATP converts […]. A compound that inhibits cell proliferation would result in a decrease in luminescence. The data were normalized to control columns representing maximum signal (cells with DMSO) and background (no cells with DMSO). The cells were cultured in DMEM with 10% FBS and plated in white solid-bottom tissue-culture treated plates. NIH Molecular Libraries Probe Centers Network [MLPCN] NIH Chemical Genomics Center [NCGC] MLSCN Grant: MH079852 PI Name: Benjamin Nicholson, Progenra Inc, Malvern, PA
# 5 uL of HCT116 (600 cells/well) were plated into a 1536 well plate and then incubated for 6 hr at 37 deg C, 5% CO2. Compounds are added through pinning before the plate is incubated for 72 hr at 37 deg C, 5% CO2. Then, 3 uL of Cell Titer Glo is added, the plate is left at RT for 10 min, before luminescence is detected using the ViewLux.
# Potency means the concentration at half of the fitted maximal effect.
row,Compound,Potency
1,O=C(C[C@H]1CC[C@@H](C(=O)Nc2ccc(S(=O)(=O)Nc3nccs3)cc2)C1)c1ccccc1,inactive
2,Cc1ccc(-c2cc(C(=O)Nc3cccc(S(=O)(=O)Nc4nccs4)c3)c3ccccc3n2)cc1C,inactive
3,CCCc1ccc(-c2csc(NC(=O)c3ccncc3NS(=O)(=O)c3ccc(C)cc3)n2)cc1,20.9 µM (active)
4,N#Cc1cnc(NS(=O)(=O)c2ccc(NC(=O)Cc3ccc(F)c(Cl)c3)cc2)s1,inactive
5,COc1cccc(S(=O)(=O)Nc2cnccc2C(=O)Nc2nc(-c3ccccc3)cs2)c1,23.5 µM (active)
6,N#Cc1ccccc1S(=O)(=O)Nc1cnccc1C(=O)Nc1nc(-c2ccccc2)cs1,inactive
7,O=C(Nc1nc(-c2ccc(F)cc2)cs1)c1ccncc1NS(=O)(=O)c1ccccc1Cl,inactive
8,Cc1ccc(-c2cc(C(=O)Nc3ccc(Cl)cc3)c3ccccc3n2)cc1C,inactive
9,CCCCC1CCC(C(=O)Nc2ccc(S(=O)(=O)Nc3nccs3)cc2)CC1 (stereo not given),inactive
10,Cc1ccc(S(=O)(=O)Nc2cnccc2C(=O)Nc2nc(-c3nc4ccccc4s3)cs2)cc1,inactive
11,Cc1ccc(S(=O)(=O)Nc2cnccc2C(=O)NCCc2ccccc2)cc1,inactive
12,Cc1ccc(S(=O)(=O)Nc2cnccc2C(=O)Nc2nc(-c3cccc(F)c3)cs2)cc1,20.9 µM (active)
13,Cc1ccc(S(=O)(=O)Nc2ccccc2C(=O)Nc2cnc(-c3ccccc3)cn2)cc1,16.6 µM (active)
14,Cc1ccc(S(=O)(=O)Nc2cnccc2C(=O)Nc2nc3ccccc3s2)cc1,inactive
15,Cc1ccc(S(=O)(=O)Nc2cnccc2C(=O)Nc2nc(-c3cccc(Cl)c3)cs2)cc1,23.5 µM (active)
16,O=C(Nc1ccc(S(=O)(=O)Nc2nccs2)cc1)c1ccc(-c2ccccc2)cc1,inactive
17,Cc1ccc(-c2cc(C(=O)Nc3ccc(S(C)(=O)=O)cc3)c3ccccc3n2)cc1C,inactive
18,Cc1ccc(-c2cc(C(=O)Nc3ccc(C(F)(F)F)cc3)c3ccccc3n2)cc1C,inactive
19,CCCOC1CCC(C(=O)Nc2ccc([S+](=O)([O-])Nc3nccs3)cc2)CC1 (stereo not given),inactive
20,Cc1ccc(-c2cc(C(=O)Nc3ccc(S(N)(=O)=O)cc3)c3cccc(C)c3n2)cc1C,inactive

row,Compound,Potency
1,O=C(Nc1nc(-c2ccccc2)cs1)c1ccncc1NS(=O)(=O)c1cccc(Cl)c1,inactive
2,Cc1ccc(S(=O)(=O)Nc2cnccc2C(=O)Nc2nc(-c3ccc4c(c3)CCCC4)cs2)cc1,20.9 µM (active)
3,O=C(Nc1nc(-c2ccccc2)cs1)c1ccncc1NS(=O)(=O)c1ccc(F)cc1Cl,inactive
4,Cc1ccc(S(=O)(=O)Nc2cc([N+](=O)[O-])ccc2C(=O)Nc2nc(-c3ccccc3)cs2)cc1,5.26 µM (active)
5,O=C(O)C1CCC(C(=O)Nc2ccc([S+](=O)([O-])Nc3nccs3)cc2)CC1 (stereo not given),inactive
6,Cc1ccc(S(=O)(=O)Nc2ccc(Cl)c(C(=O)Nc3nc(-c4ccccc4)cs3)c2)cc1,inactive
7,O=C1CCCc2cc(S(=O)(=O)Nc3cnccc3C(=O)Nc3nc(-c4ccccc4)cs3)ccc2N1,inactive
8,Cc1ccc(S(=O)(=O)Nc2cnccc2C(=O)Nc2nc(C(=O)O)cs2)cc1,inactive
9,CC(C)(C)NC(=O)N1CCC(C(=O)Nc2ccc([S+](=O)([O-])Nc3nccs3)cc2)CC1,inactive
10,O=C(Nc1ccc(S(=O)(=O)Nc2nccs2)cc1)c1ccc2ccccc2c1,inactive
11,Cc1ccc(-c2cc(C(=O)Nc3ccc4[nH]ccc4c3)c3ccccc3n2)cc1C,inactive
12,Cc1ccc(-c2cc(C(=O)Nc3ccc(S(=O)(=O)Nc4cccnc4)cc3)c3ccccc3n2)cc1C,inactive
13,O=C(Nc1nc(-c2ccccc2)cs1)c1ccncc1NS(=O)(=O)c1ccc(F)c(F)c1,inactive
14,O=S(=O)(Nc1nccs1)c1ccc(Nc2nc(-c3ccc(-c4ccccc4)cc3)cs2)cc1,inactive
15,Cc1ccc(S(=O)(=O)Nc2cnccc2C(=O)Nc2nc(-c3ccc(Oc4ccccc4)cc3)cs2)cc1,20.9 µM (active)
16,Cn1cnc(S(=O)(=O)Nc2cnccc2C(=O)Nc2nc(-c3ccccc3)cs2)c1,inactive
17,Cc1ccc(-c2cc(C(=O)Nc3ccc4ccccc4c3)c3ccccc3n2)cc1C,inactive
18,CC(=O)Nc1ncc(S(=O)(=O)Nc2cnccc2C(=O)Nc2nc(-c3ccccc3)cs2)s1,inactive
19,COC(=O)C1=CC[C@H](c2ccc(C)cc2)N(S(=O)(=O)c2ccc(C)cc2)[C@@H]1c1ccc(C(C)(C)C)cc1,inactive
20,Nc1ccc(S(=O)(=O)Nc2cnccc2C(=O)Nc2nc(-c3ccccc3)cs2)cc1,inactive
